Results taken from PubChem BioAssay AID623996 (NMMLSC, 2012).
Measured potencies and affinities stand elsewhere. Calls of active or inactive are those of the source.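 How the source made its calls: active means fitted concentration giving half the maximal Nile Red retention below 100 µM; inactive means the rest.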

target: Multidrug resistance protein CDR1 (Candida albicans) (UniProt P43071); test: Candida albicans Cdr1 pump inhibition curves – singleplex, Cherry Pick2 set, dose response (AID 623996); conditions: S. cerevisiae AD/CaCDR1, Nile Red efflux inhibition, flow cytometry; series mostly up to 100 µM
Sequence (P43071 whole entry, looked up): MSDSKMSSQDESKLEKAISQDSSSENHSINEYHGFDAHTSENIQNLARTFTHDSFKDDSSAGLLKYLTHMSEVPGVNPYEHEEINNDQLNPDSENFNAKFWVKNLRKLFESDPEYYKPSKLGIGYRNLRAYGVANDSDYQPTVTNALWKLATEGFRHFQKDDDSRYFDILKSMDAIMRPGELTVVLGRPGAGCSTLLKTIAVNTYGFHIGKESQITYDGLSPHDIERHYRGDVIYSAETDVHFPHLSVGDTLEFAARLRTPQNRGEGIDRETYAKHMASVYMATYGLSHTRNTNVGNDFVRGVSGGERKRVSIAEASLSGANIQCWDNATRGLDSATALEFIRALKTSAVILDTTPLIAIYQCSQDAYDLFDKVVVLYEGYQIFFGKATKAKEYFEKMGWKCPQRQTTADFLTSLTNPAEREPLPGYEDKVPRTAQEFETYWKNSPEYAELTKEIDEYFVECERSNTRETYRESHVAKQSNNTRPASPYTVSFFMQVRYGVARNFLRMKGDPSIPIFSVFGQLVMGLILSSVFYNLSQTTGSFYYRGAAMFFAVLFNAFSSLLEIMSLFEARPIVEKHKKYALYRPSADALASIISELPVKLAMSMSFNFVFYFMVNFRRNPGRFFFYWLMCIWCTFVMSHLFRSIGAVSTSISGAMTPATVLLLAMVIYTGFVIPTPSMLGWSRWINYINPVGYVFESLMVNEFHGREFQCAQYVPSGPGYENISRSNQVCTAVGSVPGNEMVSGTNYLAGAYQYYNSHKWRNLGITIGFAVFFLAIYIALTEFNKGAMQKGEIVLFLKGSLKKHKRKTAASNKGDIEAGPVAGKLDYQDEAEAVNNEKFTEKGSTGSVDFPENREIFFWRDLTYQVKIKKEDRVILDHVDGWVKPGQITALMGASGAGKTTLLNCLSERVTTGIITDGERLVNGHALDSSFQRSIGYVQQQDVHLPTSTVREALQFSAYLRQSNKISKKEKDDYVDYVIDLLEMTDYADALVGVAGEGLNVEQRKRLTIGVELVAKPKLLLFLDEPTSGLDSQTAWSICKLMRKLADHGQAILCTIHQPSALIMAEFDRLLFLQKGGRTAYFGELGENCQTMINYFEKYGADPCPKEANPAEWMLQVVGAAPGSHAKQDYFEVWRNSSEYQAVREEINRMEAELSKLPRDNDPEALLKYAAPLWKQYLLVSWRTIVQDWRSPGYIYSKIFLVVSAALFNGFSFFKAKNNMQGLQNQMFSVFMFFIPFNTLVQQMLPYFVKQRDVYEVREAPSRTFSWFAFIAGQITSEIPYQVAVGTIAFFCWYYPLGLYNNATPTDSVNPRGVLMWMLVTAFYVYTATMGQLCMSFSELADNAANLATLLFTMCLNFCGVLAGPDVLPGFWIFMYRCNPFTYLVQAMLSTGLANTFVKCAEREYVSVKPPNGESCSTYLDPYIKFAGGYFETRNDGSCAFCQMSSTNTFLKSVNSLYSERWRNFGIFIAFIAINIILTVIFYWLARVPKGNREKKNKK

| Compound | outcome |
| --- | --- |
| C[C@@]12C(=O)Nc3ccc(Cl)cc3C(=O)N1[C@H]1c3cc(Cl)ccc3OC[C@@H]1[C@@H]2c1ccccc1 | inactive |
| CC(C)C(=O)N1CCC2(CC1)Oc1ccc(Cl)cc1C(=O)C21CC(c2ccc(Cl)cc2)=NO1 (stereo not given) | inactive |
| O=C(Nc1ccccc1)C1=C[C@@H](c2ccc(Br)cc2)C[C@@H](OCCCCO)O1 | inactive |
| O=C(C1CCCN(c2ncnc3c2nc2n3CCCCC2)C1)N1CCN(c2ccccc2)CC1 (stereo not given) | inactive |
| O=C(NC1CCCc2c1cnn2-c1ccccc1F)c1ccccn1 (stereo not given) | inactive |
| O=C(C1CCC(CNc2nc(=S)[nH]c3ccccc23)CC1)N1CCN(c2ccc(F)cc2)CC1 (stereo not given) | inactive |
| COc1ccccc1C(=O)OCCc1ccccc1 | inactive |
| CCCCCc1cc(=O)oc2c(C(CCN3CCCC(C)C3)c3ccc(N(C)C)cc3)c(OC)cc(OC)c12 (stereo not given) | inactive |
| O=C(C[n+]1cc(-c2ccccc2)n2c1CCC2)N1c2ccccc2Sc2ccccc21 | inactive |
| COc1cccc(N2CCN(C(=O)C3CCCN(c4ncnc5c4nc4n5CCCCC4)C3)CC2)c1 (stereo not given) | inactive |
| CCN(CC)CCC(c1ccc(N(C)C)cc1)c1c(OC)cc(OC)c2ccc(=O)oc12 (stereo not given) | inactive |
| CCO[C@@H]1OC(C(=O)Nc2ccccc2)=C[C@H](c2ccccc2)[C@H]1CCCO | inactive |
| CC1CN(c2nc3ccccc3nc2C(C#N)C(=O)NCc2ccc3c(c2)OCO3)CC(C)O1 (stereo not given) | inactive |
| COc1ccc(OC)c2sc(NC(=O)c3ccc(Br)s3)nc12 | inactive |
| Cc1ccc(CNC(=O)C2CCC(CNc3nc(=S)[nH]c4ccccc34)CC2)cc1 (stereo not given) | inactive |
| O=C(c1ccoc1)N1CCC2(CC1)Oc1ccc(F)cc1C(=O)C21CC(c2ccccc2)=NO1 (stereo not given) | inactive |
| O=C1C(Cc2ccccc2)Nc2ncnc(N3CCN(c4ccccc4)CC3)c2N1Cc1ccccc1 (stereo not given) | inactive |
| NS(=O)(=O)c1ccc(N2N=C(c3ccccc3)CC2c2ccccc2)cc1 (stereo not given) | inactive |
| COc1ccc(C(=O)NC2CC(C)(C)Cc3c2cnn3-c2ccccc2)c(OC)c1 (stereo not given) | inactive |
| O=C(Nc1ccccc1)C1=C[C@H](c2ccccc2)C[C@H](OCCCCO)O1 | inactive |
| NS(=O)(=O)c1ccc(N2N=C(c3ccccc3)CC2c2ccc(Br)cc2)cc1 (stereo not given) | inactive |
| COc1ccc([C@H]2CC(=O)C=C(c3ccnc4ccc(Cl)cc34)C2)cc1 | inactive |
| Cc1cc(C(=O)NC2CC(C)(C)Cc3c2cnn3-c2ccc(F)cc2)no1 (stereo not given) | inactive |
| Nc1ccc(C(=O)OCCc2ccccc2)cc1 | inactive |
| COc1ccc(C2CC(c3ccccc3)=NN2c2ccc(S(N)(=O)=O)cc2)cc1 (stereo not given) | inactive |
| Cc1cccc2sc(N(CCCN(C)C)C(=O)c3ccc(Cl)s3)nc12 | inactive |
| C[C@@]12C(=O)Nc3cc(F)c(F)cc3C(=O)N1[C@H]1c3cc(Cl)ccc3OC[C@@H]1[C@@H]2c1ccccc1 | inactive |
| Cc1ccc(-c2c[n+](CC(=O)N3c4ccccc4Sc4ccccc43)c3n2CCC3)cc1 | inactive |
| CCCCNC(=O)C1CCC(CNc2nc(=S)[nH]c3ccccc23)CC1 (stereo not given) | inactive |
| Cc1ccc2c(c1)[C@H]1[C@H](CO2)[C@H](c2ccccc2)[C@]2(C)C(=O)Nc3cc(F)c(F)cc3C(=O)N12 | inactive |
